From PubChem BioAssay (EPA / NIEHS)
Inconclusive results are not listed. Active and inactive are the calls of the source. Rule for the calls: active = hit-call score of the fitted dose curve at least 0.9, where 1 is the maximum; inconclusive = response in the unintended direction; inactive = score below 0.9.

test system: not listed separately; assay: TOX21_p53_BLA_p4_viability: Viability Assessment in the Tox21 HCT-116 p53 Agonism Beta-lactamase Assay, Phase 4 (AID 2283597);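 note: hits lower the luminescence signal meaning cytotoxicity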
Procedure, shortened: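 Cytotoxicity as reduced cellular ATP (CellTiter-Glo luminescence, 30 min room temperature), measured in the same wells following the CCF4 FRET p53 reading. Human HCT-116 cells received compounds in DMSO (217-fold dilution) for 16 h.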

| SMILES | outcome |
| --- | --- |
| CCN(CC)CCC(=O)N1c2ccccc2Sc2ccc(C(F)(F)F)cc21 | inactive |
| CC(C)(C)C(=O)NCCCC(=O)O | inactive |
| O=C1NC(=O)c2cc([N+](=O)[O-])ccc21 | inactive |
| CN1CCN(c2c(F)cc3c(=O)c(C(=O)O)cn4c3c2OCN4C)CC1 | inactive |
| C[Se]CCC(N)C(=O)O (configuration not stated) | inactive |
| C1=CCC2CC=CC2C1 (configuration not stated) | inactive |
| CC(C)C(=O)O | inactive |
| Cc1ncsc1CCO | inactive |
| CCN(CC)CCNC(=O)COc1ccc(OC)cc1 | inactive |
| COC(=O)C(C)O (configuration not stated) | inactive |
| CCN(C)C(=O)Oc1cccc([C@H](C)N(C)C)c1 | inactive |
| C[N+]1(C)[C@@H]2CC(OC(=O)[C@H](CO)c3ccccc3)C[C@H]1[C@@H]1O[C@@H]12 (some centres not stated) | inactive |
| N#CSc1ccc(N)c([N+](=O)[O-])c1 | inactive |
| N[C@@H](CCC(=O)Nc1ccc([N+](=O)[O-])cc1)C(=O)O | inactive |
| CC(C)OC(=O)C(C(=O)OC(C)C)=C1SC=CS1 | inactive |
| CCCCCC(C)N (configuration not stated) | inactive |
| CC(C(=O)O)c1ccc(C(=O)c2cccs2)cc1 (configuration not stated) | inactive |
| O=C(C(=O)c1ccco1)c1ccco1 | inactive |
| COc1ccc(C2(C#N)CCC(C(=O)O)CC2)cc1OC1CCCC1 (configuration not stated) | inactive |

| SMILES | outcome |
| --- | --- |
| O=C(CN1CCNCC1)NC1CCCCC1 | inactive |
| C[C@]12CC[C@@H]3c4ccc(O)cc4CC[C@H]3[C@@H]1CC[C@@H]2OP(=O)(O)O | inactive |
| Nc1nc2c(ncn2COC(CO)CO)c(=O)[nH]1 | inactive |
| O=C[O][Al]([O]C=O)[O]C=O | inactive |
| Cc1c(N=C=O)cccc1N=C=O | inactive |
| CC(=O)Oc1cc(C(C)C)c(OCCN(C)C)cc1C | inactive |
| O=C1c2ccccc2C(=O)c2c1ccc(O)c2O | inactive |
| NC(=O)Nc1nc2ccccc2[nH]1 | inactive |
| C=CCOC(=O)CCCCCCCC | inactive |
| Oc1ccc(C2CNCCc3c2cc(O)c(O)c3Cl)cc1 (configuration not stated) | inactive |
| C=N[C@@H](C(=O)N[C@@H]1C(=O)N2[C@@H]1SC(C)(C)[C@@H]2C(=O)O)c1ccccc1 | inactive |
| Cc1cc(O)ccc1N | inactive |
| CCC(C)(C)CC | inactive |
| O=C1c2ccccc2C(=O)C1c1ccc(F)cc1 | inactive |
| Nc1cccc([N+](=O)[O-])c1 | inactive |
| C1CSCCS1 | inactive |
| O=C1CCCc2c1cc1ccc3cccc4ccc2c1c34 | inactive |
| C=CC[N+]1([C@H]2C[C@H]3[C@@H]4CC[C@H]5C[C@H](O)[C@@H](N6CCOCC6)C[C@]5(C)[C@H]4CC[C@]3(C)[C@H]2OC(C)=O)CCCC1 | inactive |

target: Cellular tumor antigen p53 (Homo sapiens) (UniProt P04637); assay: TOX21_p53_BLA_p5_ratio: Tox21 HCT-116 p53 Agonism Beta-lactamase Assay, Ratio, Phase 5 (AID 2283599)
Procedure, shortened: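 HCT-116 p53-bla cells (4000/well) plated 5 h, dosed with compound (217-fold DMSO dilution) for 16 h at 37 C; CCF4-AM substrate 2 h at room temperature. Activity is the 460/530 nm emission ratio (405 nm excitation), fitted in gain-of-signal direction versus DMSO.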

Chain of Cellular tumor antigen p53 (Homo sapiens) (P04637 whole entry, looked up): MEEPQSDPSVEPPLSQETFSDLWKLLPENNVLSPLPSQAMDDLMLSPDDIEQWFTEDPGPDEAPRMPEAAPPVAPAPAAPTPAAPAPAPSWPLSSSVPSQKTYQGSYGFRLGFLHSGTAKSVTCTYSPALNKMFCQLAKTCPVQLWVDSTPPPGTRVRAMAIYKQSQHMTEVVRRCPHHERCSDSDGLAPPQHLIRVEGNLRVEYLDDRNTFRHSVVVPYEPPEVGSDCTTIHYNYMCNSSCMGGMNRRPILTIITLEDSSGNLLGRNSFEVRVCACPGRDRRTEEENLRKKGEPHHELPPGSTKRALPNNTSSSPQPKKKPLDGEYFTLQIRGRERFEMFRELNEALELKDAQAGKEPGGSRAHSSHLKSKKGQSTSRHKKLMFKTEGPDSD

| SMILES | outcome |
| --- | --- |
| CCN(CC)CCC(=O)N1c2ccccc2Sc2ccc(C(F)(F)F)cc21 | inactive |
| CC(C)(C)C(=O)NCCCC(=O)O | inactive |
| O=C1NC(=O)c2cc([N+](=O)[O-])ccc21 | inactive |
| C1=CCC2CC=CC2C1 (configuration not stated) | inactive |
| CC(C)C(=O)O | inactive |
| Cc1ncsc1CCO | inactive |
| CCN(CC)CCNC(=O)COc1ccc(OC)cc1 | inactive |
| COC(=O)C(C)O (configuration not stated) | inactive |
| C[N+]1(C)[C@@H]2CC(OC(=O)[C@H](CO)c3ccccc3)C[C@H]1[C@@H]1O[C@@H]12 (some centres not stated) | inactive |
| N#CSc1ccc(N)c([N+](=O)[O-])c1 | inactive |
| N[C@@H](CCC(=O)Nc1ccc([N+](=O)[O-])cc1)C(=O)O | inactive |
| CC(C)OC(=O)C(C(=O)OC(C)C)=C1SC=CS1 | inactive |
| CCCCCC(C)N (configuration not stated) | inactive |
| O=C(C(=O)c1ccco1)c1ccco1 | inactive |
| COc1ccc(C2(C#N)CCC(C(=O)O)CC2)cc1OC1CCCC1 (configuration not stated) | inactive |
| O=C(CN1CCNCC1)NC1CCCCC1 | inactive |
| Nc1nc2c(ncn2COC(CO)CO)c(=O)[nH]1 | inactive |
| O=C[O][Al]([O]C=O)[O]C=O | inactive |
| O=C1c2ccccc2C(=O)c2c1ccc(O)c2O | inactive |
| NC(=O)Nc1nc2ccccc2[nH]1 | inactive |
| C=CCOC(=O)CCCCCCCC | inactive |
| Oc1ccc(C2CNCCc3c2cc(O)c(O)c3Cl)cc1 (configuration not stated) | inactive |
| C=N[C@@H](C(=O)N[C@@H]1C(=O)N2[C@@H]1SC(C)(C)[C@@H]2C(=O)O)c1ccccc1 | inactive |
| Cc1cc(O)ccc1N | inactive |
| CCC(C)(C)CC | inactive |
| O=C1c2ccccc2C(=O)C1c1ccc(F)cc1 | inactive |
| Nc1cccc([N+](=O)[O-])c1 | inactive |
| C1CSCCS1 | inactive |
| O=C1CCCc2c1cc1ccc3cccc4ccc2c1c34 | inactive |

test system: not listed separately; assay: TOX21_p53_BLA_p5_viability: Viability Assessment in the Tox21 HCT-116 p53 Agonism Beta-lactamase Assay, Phase 5 (AID 2283600)
Procedure, shortened: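 Viability came from CellTiter-Glo ATP luminescence, read after 30 min at room temperature. Before this, HCT-116 p53-bla cells (4000/well) had 16 hours of compound exposure at 37C, with DMSO stocks diluted 217-fold on transfer.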

| SMILES | outcome |
| --- | --- |
| CC(C)(C)C(=O)NCCCC(=O)O | inactive |
| O=C1NC(=O)c2cc([N+](=O)[O-])ccc21 | inactive |
| C1=CCC2CC=CC2C1 (configuration not stated) | inactive |
| CC(C)C(=O)O | inactive |
| Cc1ncsc1CCO | inactive |
| CCN(CC)CCNC(=O)COc1ccc(OC)cc1 | inactive |
| C[N+]1(C)[C@@H]2CC(OC(=O)[C@H](CO)c3ccccc3)C[C@H]1[C@@H]1O[C@@H]12 (some centres not stated) | inactive |
| CC(C)OC(=O)C(C(=O)OC(C)C)=C1SC=CS1 | inactive |
| CCCCCC(C)N (configuration not stated) | inactive |
| O=C(C(=O)c1ccco1)c1ccco1 | inactive |
| COc1ccc(C2(C#N)CCC(C(=O)O)CC2)cc1OC1CCCC1 (configuration not stated) | inactive |
| O=C(CN1CCNCC1)NC1CCCCC1 | inactive |
| Nc1nc2c(ncn2COC(CO)CO)c(=O)[nH]1 | inactive |
| O=C[O][Al]([O]C=O)[O]C=O | inactive |
| O=C1c2ccccc2C(=O)c2c1ccc(O)c2O | inactive |
| NC(=O)Nc1nc2ccccc2[nH]1 | inactive |
| C=CCOC(=O)CCCCCCCC | inactive |
| C=N[C@@H](C(=O)N[C@@H]1C(=O)N2[C@@H]1SC(C)(C)[C@@H]2C(=O)O)c1ccccc1 | inactive |
| Cc1cc(O)ccc1N | inactive |
| Nc1cccc([N+](=O)[O-])c1 | inactive |
| C1CSCCS1 | inactive |
